# A selection: hits, their analogues and other compounds. The true share with any hit is near 21%.
# Pf growth 96h: Primary qHTS for delayed death inhibitors of the malarial parasite plastid, 96 hour incubation. P. falciparum luciferase reporter growth, 96 h. Potency, µM (highest dose often 28.7 µM), for the others: top-dose activity change, negative = inhibition, usual class: inhibitors. actives 6.9% (n = 320,000); further: potency means the concentration at half of the fitted maximal effect; on the % scale 0 is the no-effect control and ±100 the full control effect
#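 P. falciparum expressing integrated firefly luciferase, in erythrocytes at 2% hematocrit, 0.05% parasitemia, incubated with compounds 96 h at 37 C, 5% CO2. Growth inhibition read as loss of luminescence; two-generation exposure targets delayed-death apicoplast inhibitors.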
# FBPA Giardia inh: qHTS Assay for Inhibitors of Fructose-1,6-bisphosphate Aldolase from Giardia Lamblia; A8B2U2; actives 0.71% (n = 290,000); Potency, µM (top dose mostly 59.6 µM), for the others: top-dose activity, negative = inhibition, most hits filed as inhibitors; purified Giardia FBPA; further: potency means the concentration at half of the fitted maximal effect; on the % scale 0 is the no-effect control and ±100 the full control effect; nearly all actives have a fitted effect of over 55% in size
# Target sequence (A8B2U2 whole entry, looked up): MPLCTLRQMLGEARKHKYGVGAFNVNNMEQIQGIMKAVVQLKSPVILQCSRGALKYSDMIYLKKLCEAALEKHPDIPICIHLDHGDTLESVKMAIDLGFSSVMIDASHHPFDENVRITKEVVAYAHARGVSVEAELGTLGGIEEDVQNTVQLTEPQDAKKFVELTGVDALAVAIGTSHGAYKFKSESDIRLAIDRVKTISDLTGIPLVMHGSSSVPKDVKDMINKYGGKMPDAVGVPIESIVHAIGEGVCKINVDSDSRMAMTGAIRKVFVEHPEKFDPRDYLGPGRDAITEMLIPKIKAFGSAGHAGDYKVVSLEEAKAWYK
#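 Giardia FBPA (40 nM reagent) was preincubated 10 min at RT with compound (up to 57.5 uM final), then substrate plus GAPDH/TPI/NAD/arsenate coupling system with diaphorase/resazurin was added; resorufin fluorescence (525/598 nm) was read after 20 min.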
# CHX counter-1: Cycloheximide Counterscreen for Small Molecule Inhibitors of Shiga Toxin; AID 2314, 2010; actives 12% (n = 300,000); cell reporter, cycloheximide protein synthesis inhibition counterscreen; max response, %; in the data active means max response mostly above about 13%, no sharp cut-off; inactive means mostly below about 14%; further: read at 38.3 µM for the half of the compounds with a filed dose; 0% is about no effect
# Shiga inhibitor: A qHTS for Small Molecule Inhibitors of Shiga Toxin; Vero cells, Shiga toxin protein synthesis inhibition reporter; inhibition, % at 38.7 µM; actives 9.2% (n = 290,000); in the data active means inhibition mostly above about 28%, no sharp cut-off; inactive means mostly below about 43%; further: 0% is about no effect
# Pf growth 48h: Primary qHTS for delayed death inhibitors of the malarial parasite plastid, 48 hour incubation; P. falciparum luciferase growth in erythrocytes, 48 h; Potency, µM (top dose mostly 28.7 µM), without a hit: at the highest dose activity change, negative = inhibition, usual class: inhibitors; actives 5.9% (n = 310,000); further: potency means the concentration at half of the fitted maximal effect; on the % scale 0 is the no-effect control and ±100 the full control effect
#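 Parasite viability was followed by luminescence of a genomically integrated firefly luciferase. Cultures held 0.1% parasitemia at 2% hematocrit (final), incubated under 5% CO2 at 37 C.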
# NS1 function inh: qHTS Assay for Inhibitors of Influenza NS1 Protein Function; Potency, µM (highest dose often 46.1 µM), for inactives: at the top dose activity, positive = more growth; actives 0.4% (n = 270,000); AID 2326, 2010; calls by dose curve; further: potency means the concentration at half of the fitted maximal effect; actives are rising curves; nearly all actives have a fitted effect of over 50% in size
#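 Compounds were scored for reversing the slow growth caused by influenza A NS1 in S. cerevisiae, measured by optical density at 600 nm. Assay medium contained 2% galactose at pH 6.0; NS1-free yeast of the same strain were the positive control.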
# CHX counter-2: Cycloheximide Counterscreen for Small Molecule Inhibitors of Shiga Toxin (Confirmatory). shares compounds with Shiga inhibitor. Cycloheximide counterscreen, protein synthesis reporter, Shiga toxin assay. Potency, µM (top dose mostly 38.3 µM), for the others: top-dose activity (activation), most hits filed as activators. actives 3% (n = 510). AID 2318, 2010; calls by dose curve; further: potency means the concentration at half of the fitted maximal effect; 0% is about no effect
# Numbers without * were called inactive; i = inactive; ? = inconclusive; nt = not tested or not shown. Unless noted, the call rests on the fitted dose curve; in most records, active means well fitted curve in the direction sought with a large enough effect; inconclusive means small, poorly fitted or top-dose-only effect, or another doubt; inactive means no such curve, though single readings can be large; an effect the other way counts as inactive or inconclusive.
SMILES,Pf growth 96h,FBPA Giardia inh,CHX counter-1,Shiga inhibitor,Pf growth 48h,NS1 function inh,CHX counter-2
Cc1ccc(OCC(=O)Nc2nnn(C)n2)c(C)c1,nt,4%,5,83*,36%,-5%,?
CCNc1c(NC(=O)c2cccs2)c(=O)oc2ccccc12,-3%,-1%,2,30*,9%,-5%,1%
Cc1sc(NC(=O)COc2cccc(-n3cnnn3)c2)c(C#N)c1C,7%,7%,2,75*,5%,7%,0%
Cn1nc(-c2ccc(N3CCOCC3)c(NC(=O)COc3ccccc3)c2)c2ccccc2c1=O,nt,nt,nt,nt,nt,-23%,nt
CCOc1ccc(S(=O)(=O)Nc2ccc3c(c2)n(C)c(=O)n3C)cc1,23%,-14%,-3,92*,-18%,4%,-1%
O=C(NCCN1C(=O)S/C(=C\c2ccc(Cl)cc2)C1=O)c1ccc(F)c(S(=O)(=O)N2CCOCC2)c1,?,2%,-1,33*,60%,9%,?
COc1ccc(-c2cnc[nH]2)cc1,69%,0%,13,78*,i,nt,1%
CN(C(=O)c1ccccc1OCc1ccc(F)cc1)c1c(N)n(Cc2ccccc2)c(=O)[nH]c1=O,-14%,nt,nt,nt,?,nt,nt
COc1ccc(Nc2nc(N)nc(CN3CCC(C)CC3)n2)cc1,-3%,2%,4,18,9%,nt,nt
COc1ccc(N2CCN(c3oc(COc4ccccc4Cl)nc3C#N)CC2)cc1,?,0%,16,35*,?,12%,?
Cn1cnnc1SCC(=O)Nc1ccc(S(N)(=O)=O)cc1,-16%,-2%,2,-6,0%,7%,nt
c1ccc(OCCCn2ccnc2)cc1,228%,-23%,4,42*,9%,16%,0%
COc1ccc(COc2cc(-c3cccc(OC)c3)nc3ccc(NC(=O)C(C)C)cc23)cc1,?,-2%,-3,-5,?,3%,nt
O=c1cc(O)n(Cc2ccc(F)cc2)c(=O)[nH]1,26%,-1%,-2,4,10%,1%,nt
O=C(O)c1ccc2c(c1)C(=O)N([C@H](Cc1ccc(Cl)cc1)C(=O)O)C2=O,0%,11%,-4,5,?,nt,nt
N#Cc1cnn(-c2ccccc2)c1N,20%,0%,-6,-8,-29%,1%,nt
COc1ccc(OCC(=O)Nc2ccc3c(c2)CCC3)cc1,-9%,nt,nt,nt,26%,nt,nt
CCCCNCc1cc(Br)c(OCC(=O)N2CCOCC2)c(OC)c1,30%,-3%,-5,-8,0%,0%,nt
CCSc1nnc(NC(=O)[C@@H](NC(=O)c2ccc(C(C)(C)C)cc2)C(C)C)s1,?,10%,8,34*,?,21%,0%
COc1ccc2c(c1)C(=O)[C@@H](OC(=O)NS(=O)(=O)c1ccc(F)cc1)[C@H](c1ccc(OC)c(Br)c1)O2,nt,1%,nt,nt,nt,nt,nt
COC(=O)c1ccc(-c2noc(CN(C)Cc3ccncc3C)n2)cc1,23%,2%,3,40*,1%,-1%,0%
CCn1c2ccccc2c2cc(NC(=O)c3ccc([N+](=O)[O-])cc3)ccc21,?,6%,5,-19,?,16%,nt
CCn1c(SCC(=O)Nc2nccs2)nnc1-c1ccc(C)cc1,2%,-1%,-2,18,-13%,4%,nt
OC1C[N+]2(CCCCC2)C1,42%,-3%,-2,30*,?,7%,-2%
Cn1c(=O)c2ncn(CC(=O)NCCOc3ccccc3)c2n(C)c1=O,?,-4%,5,27*,-2%,0%,0%
O=C/C=C/c1ccccc1,-10%,2%,16,64*,3%,nt,?
